High-throughput results: PubChem BioAssay, several laboratories
ROMK mod = ROMK potassium channel modulators, primary screen, cell-based, thallium flux, MLSMR library; ATP-sensitive inward rectifier potassium channel 1 (Homo sapiens), P48048; Tet-inducible ROMK, thallium flux fluorescence; actives lie on both sides; B-score at 10 µM; actives 2% (n = 130,000); AID 1918, 2009;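 active = signal ratio slope over the read window, or its plate-corrected B-score, at least 3 SD from the plate mean, either direction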;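 also: B-score of the F/F0 ratio slope over 7 to 12 s after thallium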
Target sequence (P48048 whole entry, looked up): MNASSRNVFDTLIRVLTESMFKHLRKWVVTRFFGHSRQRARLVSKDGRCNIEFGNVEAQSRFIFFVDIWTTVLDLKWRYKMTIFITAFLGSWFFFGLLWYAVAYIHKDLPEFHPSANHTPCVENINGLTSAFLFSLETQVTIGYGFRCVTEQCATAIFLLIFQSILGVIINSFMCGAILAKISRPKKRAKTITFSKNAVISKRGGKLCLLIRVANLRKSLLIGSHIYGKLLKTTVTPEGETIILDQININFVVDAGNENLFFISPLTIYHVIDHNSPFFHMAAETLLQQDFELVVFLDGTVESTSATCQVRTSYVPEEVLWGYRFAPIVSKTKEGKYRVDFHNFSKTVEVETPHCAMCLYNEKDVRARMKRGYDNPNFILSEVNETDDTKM
HSV replic up = enhancers of HSV replication in host cells, fold increase, host cell viability. maximum fold increase. HSV replication augmentation in cells. actives 0.005% (n = 220,000). AID 1956, 2009; in the data active = maximum fold increase above about 1.5; inconclusive = no clear call, values can overlap the other calls; tested in PC3 cells
HMGR II inh = inhibitors of E. faecalis class II HMGR, primary screen, biochemical, Enterococcus faecalis | HMG-CoA reductase (Enterococcus faecalis, mvaE) | purified E. faecalis HMGR, NADPH absorbance 340 nm kinetic | inhibition, % at 10 µM | actives 0.41% (n = 190,000);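 active = inhibition above a set limit, the median over all tested compounds plus 3 SD, cut at about 9.5% in these data; inconclusive = no clear call, values can overlap the other calls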;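 also: enzyme runs in reverse so mevalonate oxidation gives rising NADPH absorbance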
Arbovirus inh = antivirals against arbovirus infection, primary screen, cell-based, full library, 10K replicate subset; arbovirus infection cell-based antiviral screen; inhibition, % at 10 µM; actives 0.37% (n = 200,000); in the data active = inhibition above about 30%
Calpain2 inh = inhibitors of pig calpain II, primary screen, biochemical, fluorogenic peptide substrate, 1536-well; inhibition, % at 16 µM; actives 0.37% (n = 220,000); AID 1236, 2008; purified calpain II, 30 min;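 active = inhibition above about 50%, limit read from the data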
ROMK retest = ROMK channel modulator hit retest, confirmation, cell-based, thallium flux, duplicate, resupplied hits. shares compounds with ROMK mod. fluorescence ratio; hits give low values. normalized thallium flux (F/F0 slope) at 10 µM. actives 54% (n = 3,000). AID 1917, 2009;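 active = Flux at 10 µM at least 3 SD below or above vehicle control mean in one or both replicates; inconclusive = no clear call, values can overlap the other calls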
A number is an active result; n = inactive; u = inconclusive; x = no result given. Only some compounds are listed: those with a hit (about 2.1% of all), similar ones and a draw of the others.

SMILES	ROMK mod	HSV replic up	HMGR II inh	Arbovirus inh	Calpain2 inh	ROMK retest
COc1ccc(N(C(=O)CCl)C(C(=O)NCCc2ccccc2)c2cccs2)cc1Cl (configuration not stated)	-3.3	n	n	n	n	0.063
Cc1ccc(NC(=O)COc2ncnc3cc([N+](=O)[O-])ccc23)cc1S(=O)(=O)N1CCOCC1	x	n	x	x	n	x
COc1cccc(C(c2nnnn2Cc2ccccc2)N2CCN(C3CCCC3)CC2)c1OC (configuration not stated)	-4.8	n	n	n	n	0.054
COC(=O)Nc1nc2ccc(-c3n[nH]c(=O)c4ccccc34)cc2[nH]1	2.8	n	n	n	n	u
O=C1c2ccccc2NC(c2ccc(-c3cccc([N+](=O)[O-])c3)o2)N1O (configuration not stated)	-3.6	n	n	n	n	0.061
Cn1c(=O)c2[nH]c(N=NNc3ccccc3F)nc2n(C)c1=O	x	n	x	x	n	x
O=C(CNCc1cccc2ccccc12)Nc1ccccc1[N+](=O)[O-]	n	n	n	n	n	x
CCn1c(/C=C/Nc2ccccc2)[n+](CC)c2cc(Cl)c(Cl)cc21	-3.9	n	n	n	n	0.044
Oc1cc(Br)ccc1C=Nc1ccc(N2CCCCC2)cc1	x	n	x	x	n	0.046
CC(C)Nc1nc(NC(C)C)nc(SCC(N)=O)n1	x	n	n	n	n	x
COc1cc(NC(=O)CN2CCC(C)CC2)c(C)cc1[N+](=O)[O-]	x	n	n	n	n	x
O=S(=O)(NCc1ccccc1)NCc1ccccc1	x	x	n	n	n	n
COc1cc(/C=C2/C(=O)NN(c3cccc(C)c3)C2=O)cc([N+](=O)[O-])c1O	n	n	n	n	n	x
O=C1c2cccc3c(N4CCCCC4)ccc(c23)C(=O)N1c1cccc(O)c1	-3.65	u	n	n	n	u
Cc1noc2ncnc(Sc3ccc(Br)cc3)c12	n	n	n	n	n	x
S=C(Nc1ccc(Oc2ccccc2)cc1)N1CCN(c2ccccn2)CC1	2.6	n	n	n	n	n
CNC(=S)NNC(=O)c1noc(C)c1C(=O)N1CCN(C(c2ccccc2)c2ccccc2)CC1	n	n	n	n	n	x
Cc1ccc(NC(=O)c2ccc3c(c2)[nH]c(=O)n3C(C)C)cc1	2.87	n	n	n	n	n
Cc1ccc(C2NC(c3ccc(C)cc3)C(C)C(=O)C2C)cc1 (configuration not stated)	x	n	x	x	n	x
CCOC(=O)c1ccc(N2C(=O)c3n[nH]c(C)c3C2c2ccc(OC)c(OC)c2)cc1 (configuration not stated)	x	n	n	n	n	n
CCOC(=O)N/N=C/c1c(F)c(F)c(F)c(F)c1F	1.5	n	n	n	n	n
Cc1ccc(S(=O)(=O)Nc2ccc(C(OC(=O)c3ccccc3[N+](=O)[O-])(C(F)(F)F)C(F)(F)F)cc2)cc1	x	n	n	n	n	x
CN(C)C(=O)c1c(C(F)(F)F)nn(C)c1Cl	n	n	n	n	n	x
Cn1c(SCc2nnc3n2CCCCC3)nc2ccccc21	x	n	n	n	n	n
Cn1nc(C(=O)N2CCN(C(c3ccccc3)c3ccccc3)CC2)c2ccccc2c1=O	x	n	x	x	n	0.06
SMILES	ROMK mod	HSV replic up	HMGR II inh	Arbovirus inh	Calpain2 inh	ROMK retest
COC(=O)Cn1c2ccccc2c2nc(=O)cc(C)n21	n	n	n	n	n	x
CCCNC(=S)NC1CC2CCC(C1)N2Cc1ccccc1 (configuration not stated)	x	n	n	n	n	x
Fc1ccc(-c2cnn3c(-c4ccncc4)ccnc23)cc1	n	n	n	n	n	x
COc1ccccc1N1CCN(CC(=O)Nc2c(C)n(C)n(-c3ccccc3)c2=O)CC1	n	n	n	n	n	x
CCOc1cccc(N(C(=O)Cc2cccs2)C(C(=O)NC2CCCCC2)c2cccn2C)c1 (configuration not stated)	-4.41	n	n	n	n	0.062
Cc1ccc2c(c1)nnn2C1CCN(CC(=O)Nc2ccccc2N2CCOCC2)CC1	-4.24	n	n	n	n	0.0554
O=C(CSCc1ccc(Cl)cc1)Nc1ccccc1O	2.3	n	n	n	n	n
COc1cc(CNCCNC(=O)c2nonc2N)ccc1OCc1ccc(Cl)cc1	-3.1	n	n	n	n	0.053
COc1ccc(NC(=O)c2ccc(-c3ccc(C)c4ccccc34)o2)cc1	1.7	n	n	n	n	n
Cc1nc(N2CCCCC2)c(C#N)c(C)c1[N+](=O)[O-]	n	n	n	n	n	x
Cc1ccc(N2NC(=O)/C(=C\c3cc4c(cc3[N+](=O)[O-])OCO4)C2=O)cc1C	-4.93	n	n	n	n	0.0481
C=CCc1cc(/C=C2/NC(=O)N(CC(=O)OC)C2=O)cc(OC)c1O	n	n	n	n	n	x
CN(c1ccccc1)S(=O)(=O)c1cccc(NC(=O)c2ccncc2)c1	x	n	x	x	n	n
C=CCn1c(CSCc2ccc(Cl)cc2Cl)nnc1SCC(=O)Nc1ccc(C(=O)O)cc1	x	n	x	x	n	x
O=C(CCCn1cnc([N+](=O)[O-])n1)Nc1cccc2ccccc12	n	n	n	n	n	n
CC1=NN(c2cccc(C(=O)O)c2)C(=O)/C1=C\C=C/c1ccccc1	-8.31	n	n	n	n	0.0471
Cc1ccc2nc(N3CC(=O)Nc4ccccc43)nc(-c3ccccc3)c2c1	n	n	n	n	n	x
Clc1ccc(CSc2nnc(-c3cccnc3)n2Cc2ccco2)c(Cl)c1	-2.4	n	n	n	n	u
CCOc1cc(CNCCCN2CCOCC2)cc(Br)c1OCc1ccccc1Cl	-1.6	n	n	n	n	u
Cc1cc(C)c2nc(Cl)c(C3NC(=O)c4ccccc4N3)cc2c1 (configuration not stated)	n	n	n	n	n	x
COc1ccc(N2CCc3c(C)nc4c(OC)cc(OC)cc4c32)c(OC)c1	x	x	n	n	n	0.061
O=C(NCc1nc(-c2ccc(C(F)(F)F)cc2)no1)Nc1cc(Cl)cc(Cl)c1	n	n	x	x	n	x
O=C(NCc1ccc2c3c(cccc13)C(=O)N2)c1cccs1	n	n	x	x	n	x
CCOC(=O)C(C)Sc1nnc(Cn2c(=O)sc3ccccc32)n1-c1ccccc1 (configuration not stated)	x	x	n	n	n	u
COc1ccc(/C=N/N=C2/NC(=O)C(CC(=O)O)S2)cc1OS(=O)(=O)c1ccccc1 (configuration not stated)	n	n	n	n	n	x
O=c1[nH]c2ccc(S(=O)(=O)NCCO)cc2[nH]1	1.51	n	n	n	n	n
COc1cc(C(=O)Nc2nnc(C3CC3)s2)ccc1OCc1c(C)noc1C	n	x	n	n	n	x
N#C/C(C(N)=O)=C1/CCc2ccccc2N1	4.74	n	n	n	n	n
O=C(NCCCN1CCCC1=O)c1cccs1	x	x	n	n	n	n
CCN1CCN(C(=O)c2ccc3c(c2)S(=O)(=O)c2ccccc2C3=O)CC1	1.5	n	n	n	n	n
